In PubChem BioAssay (Tox21) one finds Potency, activity change, negative = cytotoxicity and viability change, negative = cytotoxic data, which are given here for 58 compounds.

A short description of test [1]: cAMP Responsive Elements (CRE) small molecule antagonists, cell-based qHTS assay: qHTS cell viability counter screen (AID 2060913). Further: nearly all actives have a fitted effect of over 40% in size. In outline: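 Steps: cells plated and held 18 hrs at 37 C/5% CO2; compounds and NKH477 (0.25 uM final) added; 3 hrs incubation; reporter substrate read; CellTiter-Glo added to measure cytotoxicity by luminescence.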
(In general: qHTS replaces the single test concentration by a dilution series.)

Test [2] in a line: cAMP Responsive Elements (CRE) small molecule agonists, cell-based qHTS assay: qHTS cell viability counter screen (AID 2060914). Further: nearly all actives have a fitted effect of over 50% in size. In outline: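 HEK 293T CRE-bla; DMEM + 10% dialyzed FBS, 25 mM HEPES; 18 h pre-incubation; compound 3 h, 37 °C/5% CO2; CellTiter-Glo added after reporter read; luminescence after 30 min RT.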

Results filed as inconclusive are left out. Values without a mark were called inactive. Calls of active or inactive are those of the source. The call rests on the fitted dose curve; in most records, active means well fitted cell-killing curve with a large enough effect in the repeat runs; inconclusive means weak or mixed curves, or effect the other way; inactive means flat fitted curve, though single readings scatter.
On the % scale 0 is the no-effect control and ±100 the full control effect; potency means the concentration at half of the fitted maximal effect.

`Cc1ccc([N+](=O)[O-])cc1N`: the Potency entry in test [1] and in test [2] was “inactive” throughout.

Regarding `CC1=CC[C@H](CC=O)C1(C)C`, the Potency entry in test [1] and in test [2] was “inactive” throughout.

As for `Cc1ccc(N)cc1[N+](=O)[O-]`, the Potency result in test [1] and in test [2] was “inactive” in each case.

Regarding `CC(=O)N(CC(O)CO)c1c(I)c(C(=O)NCCO)c(I)c(C(=O)NCC(O)CO)c1I` (stereo unspecified), the Potency entry in test [1] and in test [2] was “inactive” each time.

For the compound `Cc1cc(-c2ccccc2)nnc1NCCN1CCOCC1`, the Potency entry in test [1] and in test [2] was “inactive” throughout.

As to `Nc1ccc(NCCO)c([N+](=O)[O-])c1`, the Potency result in test [1] and in test [2] was “inactive” throughout.

On to `NC12CC3CC(CC(C3)C1)C2`, for which the Potency entry in test [1] and in test [2] was “inactive” throughout.

Turning to `OCCCCCO`, the Potency result in test [1] and in test [2] was “inactive” throughout.

On to `CC(C)OC(=O)COc1ccc(Cl)cc1Cl`, for which the Potency entry in test [1] and in test [2] was “inactive” in each case.

Regarding `CC(C)N(C)C`, the Potency result in test [1] and in test [2] was “inactive” each time.

Turning to `C=C(C)c1cccc(C(C)(C)N=C=O)c1`, the Potency result in test [1] and in test [2] was “inactive” throughout.

As for `CC(C)[N+](C)(CCOC(=O)C1c2ccccc2Oc2ccccc21)C(C)C`, the Potency entry in test [1] and in test [2] was “inactive” throughout.

Turning to `C=CC(=O)NC(C)(C)C`, the Potency result in test [1] and in test [2] was “inactive” each time.

For `OCCN(CCO)c1nc(N2CCCCC2)c2nc(N(CCO)CCO)nc(N3CCCCC3)c2n1`, the Potency entry in test [1] and in test [2] was “inactive” throughout.

Regarding `O=C1c2ccccc2C(=O)N1CO`, the Potency result in test [1] and in test [2] was “inactive” throughout.

`O=C(c1ccccc1)c1cc(Cl)ccc1O`: the Potency entry in test [1] and in test [2] was “inactive” in each case.

In the case of `Cc1nc2ccccn2c(=O)c1CCN1CCC(C(=O)c2ccc(F)cc2)CC1`, the Potency entry in test [1] and in test [2] was “inactive” each time.

With `[O-][n+]1ccccc1SSc1cccc[n+]1[O-]`, in test [1], the Potency was 0.461 µM (active). For the same compound, the activity change, negative = cytotoxicity in test [2] was -16.6% [at 18.9 µM].

With `CC1=C(C=O)C(C)(C)CCC1`, the Potency entry in test [1] and in test [2] was “inactive” in each case.

Turning to `Cc1cccc(C)c1NC(=O)CC12CCCN1CCC2`, the Potency entry in test [1] and in test [2] was “inactive” each time.

As for `C=CC(=O)O[C@H]1C[C@@H]2CC[C@@]1(C)C2(C)C`, the Potency entry in test [1] and in test [2] was “inactive” throughout.

As for `Nc1cc(Cl)c(N)c(Cl)c1`, the Potency result in test [1] and in test [2] was “inactive” in each case.

As for `Cc1ccc(O)c([N+](=O)[O-])c1`, the Potency entry in test [1] and in test [2] was “inactive” throughout.

Turning to `CCCCC(CC)COC(=O)CS` (stereo unspecified), the Potency result in test [1] and in test [2] was “inactive” each time.

As to `CCC1(c2ccccc2)C(=O)NCNC1=O`, the Potency entry in test [1] and in test [2] was “inactive” in each case.

On to `CCCCCCCN`, for which the Potency entry in test [1] and in test [2] was “inactive” in each case.

Turning to `CCc1cc(C(N)=S)ccn1`, the Potency result in test [1] and in test [2] was “inactive” throughout.

Take `CCN1CCN(c2cc(-c3ccc(F)cc3)c3c(n2)CCCCCC3)CC1`: in test [1], the viability change, negative = cytotoxic was -3.64% [at 18.9 µM]. For the same compound, in test [2], the activity change, negative = cytotoxicity was -20.1% [at 18.9 µM].

Take `CCCCCCCC[P+](CCCCCCCC)(CCCCCCCC)CCCCCCCC`: the Potency in test [1] is 17.1 µM (active); in test [2] it was 21.6 µM (active).

On to `O=C(Nc1ncc([N+](=O)[O-])s1)c1cccs1`, for which the Potency in test [1] is 21.1 µM (active); in test [2], 11.9 µM (active).

In the case of `C[C@]12CCC(=O)C=C1CC[C@H]1[C@@H]3CC[C@](O)(C(=O)CO)[C@@]3(C)C[C@H](O)[C@@]12F`, the Potency entry in test [1] and in test [2] was “inactive” in each case.

With `N#Cc1ccc(C2CCCc3cncn32)cc1` (stereo unspecified), the Potency entry in test [1] and in test [2] was “inactive” each time.

Consider `CCO[Si](CCC#N)(OCC)OCC`, for which the Potency result in test [1] and in test [2] was “inactive” each time.

Turning to `OC[C@H](Cc1cccc(O)c1)[C@H](CO)Cc1cccc(O)c1`, the Potency result in test [1] and in test [2] was “inactive” throughout.

In the case of `[Cl][Eu]([Cl])[Cl]`, the Potency entry in test [1] and in test [2] was “inactive” each time.

As to `CCCCCCC(CCCCCCCCCCC(=O)OCC(COC(C)=O)OC(C)=O)OC(C)=O` (stereo unspecified), the Potency entry in test [1] and in test [2] was “inactive” throughout.

Regarding `CC1=C(/C=C/C(C)=C\C=C\C(C)=C\C(=O)O)C(C)(C)CCC1`, the Potency entry in test [1] and in test [2] was “inactive” each time.

With `Cc1ccc2oc(=O)ccc2c1`, the Potency entry in test [1] and in test [2] was “inactive” throughout.

For the compound `OC(C#CCN1CCCC1)(c1ccccc1)c1ccccc1`, the Potency entry in test [1] and in test [2] was “inactive” in each case.

For `CCCCCCCC/C=C\CCCCCCCCCCCC(=O)O`, the Potency entry in test [1] and in test [2] was “inactive” throughout.

As to `C(=C\c1ccccc1)/c1ccccc1`, the Potency result in test [1] and in test [2] was “inactive” in each case.

Regarding `CC[N+](CC)(CC)CCOc1cccc(OCC[N+](CC)(CC)CC)c1OCC[N+](CC)(CC)CC`, the Potency entry in test [1] and in test [2] was “inactive” each time.

Consider `O=C(O)c1ccccc1C(=O)OCc1ccccc1`, for which the Potency result in test [1] and in test [2] was “inactive” in each case.

`CCc1cc(C2=C(C(=O)O)N(c3ccccc3C(F)(F)F)S(=O)(=O)c3ccccc32)cc2c1OCO2`: the Potency entry in test [1] and in test [2] was “inactive” each time.

Regarding `CCOC(=O)CCCCCCCCC(=O)OCC`, the Potency result in test [1] and in test [2] was “inactive” each time.

For the compound `CCCOC(C(=O)OC1CCN(C)CC1)(c1ccccc1)c1ccccc1`, the Potency entry in test [1] and in test [2] was “inactive” each time.

Consider `CCN(CC)c1ccc(C(=O)c2ccccc2C(=O)O)c(O)c1`, for which the Potency result in test [1] and in test [2] was “inactive” in each case.

Regarding `Nc1nnc(-c2cccc(Cl)c2Cl)c(N)n1`, the Potency result in test [1] and in test [2] was “inactive” throughout.

On to `Cc1sccc1Br`, for which the Potency entry in test [1] and in test [2] was “inactive” in each case.

With `Nc1c(Cl)cc(Cl)cc1Cl`, the Potency entry in test [1] and in test [2] was “inactive” each time.

With `O=C(Oc1cccc2cccnc12)c1ccccc1`, the Potency entry in test [1] and in test [2] was “inactive” each time.

Take `C=CC(=O)NC(C)(C)CS(=O)(=O)O`: the Potency result in test [1] and in test [2] was “inactive” each time.

As to `O=C1CC[C@@H](C(=O)O)N1`, the Potency result in test [1] and in test [2] was “inactive” in each case.

As to `COc1cc(C(C)(C)C)c(O)c(C(C)(C)C)c1`, the Potency entry in test [1] and in test [2] was “inactive” throughout.

Consider `CCCN1C[C@H](CSC)C[C@@H]2c3cccc4[nH]cc(c34)C[C@H]21`, for which the Potency entry in test [1] and in test [2] was “inactive” in each case.

Regarding `CCCCCCCCCCCCOCC1CO1` (stereo unspecified), the Potency result in test [1] and in test [2] was “inactive” throughout.

In the case of `Cn1c(NCCN(CCO)CCCc2ccc([N+](=O)[O-])cc2)cc(=O)n(C)c1=O`, the Potency result in test [1] and in test [2] was “inactive” in each case.

In the case of `CCCCOCCOC(=O)COc1ccc(Cl)cc1Cl`, the Potency entry in test [1] and in test [2] was “inactive” in each case.
